From PubChem BioAssay (NCATS)
Inconclusive results are not listed. Activity calls are given as the source filed them. Unless noted, the call rests on the fitted dose curve; in most records, active means well fitted curve in the direction sought with a large enough effect; inconclusive means small, poorly fitted or top-dose-only effect, or another doubt; inactive means no such curve, though single readings can be large; an effect the other way counts as inactive or inconclusive.

Key:
[1] = qHTS for Inhibitors of the Functional Ribonucleoprotein Complex (vRNP) of Lassa (LASV) Arenavirus: LASV Primary Screen - GLuc reporter signal (AID 1347082; calls by dose curve; tested in HEK293 reporter line; further: series mostly up to about 57 µM; nearly all actives have a fitted effect of over 60% in size)
[2] = qHTS for Inhibitors of the Functional Ribonucleoprotein Complex (vRNP) of Lassa (LASV) Arenavirus: Viability assay - alamar blue signal for LASV Primary Screen (AID 1347083; calls by dose curve; tested in HEK293 reporter line; further: series mostly up to about 57 µM; nearly all actives have a fitted effect of over 80% in size)
[3] = qHTS of pediatric cancer cell lines to identify multiple opportunities for drug repurposing: Primary screen for TC32 cells (AID 1347089); further: nearly all actives have a fitted effect of over 60% in size
Procedure, shortened: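 qHTS, TC32, 48 h drug treatment, CellTiter-Glo luminescence as a proxy for metabolically active cells; primary top concentration 46 µM (MIPE 11-pt, NPC 8-pt); confirmatory 11-pt.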

[4] = qHTS of pediatric cancer cell lines to identify multiple opportunities for drug repurposing: Primary screen for DAOY cells (AID 1347090); further: series mostly up to about 46 µM; nearly all actives have a fitted effect of over 55% in size
Procedure, shortened: (§1)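 Viability measured as metabolically active cells via CellTiter-Glo luminescence following 48 hours of compound exposure, 11-point dilutions in confirmatory testing. 500-1,000 cells/well plated 5 hours before dosing; controls were DMSO and 2.3 µM bortezomib.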

[5] = qHTS of pediatric cancer cell lines to identify multiple opportunities for drug repurposing: Primary screen for SJ-GBM2 cells (AID 1347091)
Procedure, shortened: as §1

[6] = qHTS of pediatric cancer cell lines to identify multiple opportunities for drug repurposing: Primary screen for A673 cells (AID 1347092); further: nearly all actives have a fitted effect of over 45% in size
Procedure, shortened: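 Luminescence from CellTiter-Glo, taken after 15 min at room temperature, served as the proxy for metabolically active cells following 48 h treatment. Both potency and efficacy were taken from curves fitted to the titration data.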

[7] = qHTS of pediatric cancer cell lines to identify multiple opportunities for drug repurposing: Primary screen for SK-N-MC cells (AID 1347093); further: series mostly up to about 46 µM
Procedure, shortened: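 Metabolically active cells were quantified by ATP-dependent luminescence (CellTiter-Glo, 15 min at room temperature) following 48 h treatment. Cells had been plated at 500-1,000 per well and settled for 5 h beforehand.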

[8] = qHTS for Inhibitors of the Functional Ribonucleoprotein Complex (vRNP) of Lymphocytic Choriomeningitis Arenaviruses (LCMV): Viability assay - alamar blue signal for LCMV Primary Screen (AID 1347085; calls by dose curve; tested in HEK293 reporter line; further: series mostly up to about 57 µM; nearly all actives have a fitted effect of over 80% in size)
[9] = biological target: Nucleoprotein (Lymphocytic choriomeningitis virus (strain Armstrong)) (UniProt P09992); assay: qHTS for Inhibitors of the Functional Ribonucleoprotein Complex (vRNP) of Lymphocytic Choriomeningitis Arenaviruses (LCMV): LCMV Primary Screen - GLuc reporter signal (AID 1347086; calls by dose curve; further: series mostly up to about 57 µM; nearly all actives have a fitted effect of over 70% in size)

Measured: Potency

Nucleoprotein (Lymphocytic choriomeningitis virus (strain Armstrong)), sequence (P09992 whole entry, looked up): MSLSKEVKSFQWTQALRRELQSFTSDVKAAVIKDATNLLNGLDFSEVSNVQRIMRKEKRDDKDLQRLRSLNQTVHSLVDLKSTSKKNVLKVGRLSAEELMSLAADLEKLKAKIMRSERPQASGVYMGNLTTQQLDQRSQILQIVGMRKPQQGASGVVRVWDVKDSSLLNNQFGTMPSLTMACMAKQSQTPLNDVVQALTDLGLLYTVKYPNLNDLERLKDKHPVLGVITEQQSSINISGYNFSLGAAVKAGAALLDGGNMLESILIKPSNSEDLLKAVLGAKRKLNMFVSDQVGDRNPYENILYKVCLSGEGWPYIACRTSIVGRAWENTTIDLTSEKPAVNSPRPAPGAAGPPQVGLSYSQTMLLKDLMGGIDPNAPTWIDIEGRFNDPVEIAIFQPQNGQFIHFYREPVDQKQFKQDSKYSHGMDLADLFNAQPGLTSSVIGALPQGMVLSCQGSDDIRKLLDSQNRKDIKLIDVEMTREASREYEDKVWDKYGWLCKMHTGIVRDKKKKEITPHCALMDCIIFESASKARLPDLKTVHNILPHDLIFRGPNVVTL

CCC(=O)C(CCN(C)C)(c1ccccc1)c1ccccc1
not listed: [8] | [9]
inactive: all other assays above

CCO[C@@H]1O[C@H](C(COCc2ccccc2)OCc2ccccc2)[C@H](OCc2ccccc2)[C@H]1O (stereo not given in full)
inactive: [1] | [8] | [9]

C[C@]12Cc3nonc3C[C@@H]1CC[C@@H]1[C@@H]2CC[C@@]2(C)[C@H]1CC[C@]2(C)O
inactive: [1] | [8] | [9] | [3] | [4]
